{"source": "PubChem BioAssay AID504882", "about": "(Broad Institute, 2011)", "note": "The whole screen tested about 1,200 compounds, of which about 290 (24%) were called active. Inconclusive results (about 9%) are left out. How the calls were made is not given here. The list is a sample of the results. Results with a measured potency or affinity are listed apart."}
{"experiment": "cytotoxicity in EBV lymphoblastoid cells, dose response, cytotoxicity control, cell-based, plate reader, cherry-picks, set 2 (AID 504882)", "conditions": "EBV lymphoblastoid cells (LCL) viability; series mostly up to 19.5 µM"}
{"smiles": "O=C(O)c1cccc(Nc2ccnc(Nc3cccc(C(=O)O)c3)n2)c1", "outcome": "inactive"}
{"smiles": "COc1ccc(Nc2oc(COc3ccccc3OC)nc2C#N)cc1", "outcome": "inactive"}
{"smiles": "Cc1ccc(/C=C/C(=O)C2C(=O)c3ccccc3C2=O)cc1", "outcome": "inactive"}
{"smiles": "COc1ccc(-c2nc(CS(=O)CC(=O)NCc3ccc(Cl)cc3)c(C)o2)cc1", "note": "(centres undefined)", "outcome": "inactive"}
{"smiles": "O=C(NCc1ccccc1)c1cccc(COc2ccc3c(c2)CCC3)c1", "outcome": "inactive"}
{"smiles": "CC(C)Oc1ccc(C2CC(=O)NC2=O)cc1", "note": "(centres undefined)", "outcome": "inactive"}
{"smiles": "CCCCCc1ccc(-c2ccc(/C=C/C(=O)O)cc2)nc1", "outcome": "inactive"}
{"smiles": "O=C(NCCOc1ccccc1)c1ccc2c(c1)OCO2", "outcome": "inactive"}
{"smiles": "C(=N\\Nc1ccc2ccccc2n1)/c1ccc2c(c1)OCO2", "outcome": "inactive"}
{"smiles": "COc1ccc(/C=C2\\SC(=O)N(CCCC(=O)Nc3ccc(C(=O)O)cc3)C2=O)cc1", "outcome": "inactive"}
{"smiles": "N=c1c(-c2nc3ccccc3[nH]2)cc(C(=O)c2cccs2)nn1-c1ccccc1", "outcome": "inactive"}
{"smiles": "Cc1cc(NC(=O)c2ccc(C)s2)n(-c2nc3ccccc3[nH]2)n1", "outcome": "inactive"}
{"smiles": "CSc1ccccc1C(=O)N1CCC2(CC1)CC(=O)c1ccccc1O2", "outcome": "inactive"}
{"smiles": "CS(=O)(=O)Nc1ccc(C2=NN(S(C)(=O)=O)C(c3ccccc3)C2)cc1", "note": "(centres undefined)", "outcome": "inactive"}
{"smiles": "Cc1cccc(NC(=O)Nc2c(C)n(C)n(-c3ccccc3)c2=O)c1C", "outcome": "inactive"}
{"smiles": "CCc1ccccc1NC(=O)COC(=O)c1c(C)nsc1NC", "outcome": "inactive"}
{"smiles": "CCc1ccc(/C=C2\\SC(=S)N(CCCC(=O)Nc3ccccn3)C2=O)cc1", "outcome": "inactive"}
{"smiles": "CCN1CCN(Cc2ccc(NC(=O)c3ccc(C)c(NC(=O)c4ccno4)c3)cc2C(F)(F)F)CC1", "outcome": "inactive"}
{"smiles": "CCN1CCN(Cc2ccc(NC(=O)c3ccc(C)c(NC(=O)c4nccn4C)c3)cc2C(F)(F)F)CC1", "outcome": "inactive"}
{"smiles": "COC(=O)C(NS(=O)(=O)c1ccc(N2CCCC2=O)cc1)c1ccccc1", "note": "(centres undefined)", "outcome": "inactive"}
{"smiles": "CC(=NNC(=S)N1CCCCCC1)c1cccc2cccnc12", "outcome": "inactive"}
{"smiles": "O=C(CSc1nnc(-c2cccc(S(=O)(=O)N3CCOCC3)c2)n1C1CCCCCC1)NCc1ccccc1", "outcome": "inactive"}
{"smiles": "N#CC(C#N)c1ccnc2ccccc12", "outcome": "inactive"}
{"smiles": "CC(CCc1ccco1)N(C)S(=O)(=O)c1csc(C(N)=O)c1", "note": "(centres undefined)", "outcome": "inactive"}
{"smiles": "CC1CCCN(C(=O)COC(=O)c2n[nH]c3ccccc23)C1", "note": "(centres undefined)", "outcome": "inactive"}
{"smiles": "CCN(C(=O)c1cccc(NC(=O)c2ccccc2)c1)C1CCCCC1", "outcome": "inactive"}
{"smiles": "Brc1cccc(CSc2nnc(-c3ccncc3)o2)c1", "outcome": "inactive"}
{"smiles": "O=c1oc2ccccc2c(O)c1/C=N/c1ccccn1", "outcome": "inactive"}
{"smiles": "CCc1nn2cc(-c3ccccc3)nc2s1", "outcome": "inactive"}
{"smiles": "O=C(NCC1CCOCC1)c1ccc(OC2CCN(Cc3ccccn3)CC2)cc1", "outcome": "inactive"}
{"smiles": "Cc1ccc(C(=O)Nc2cccc(C(F)(F)F)c2)cc1NC(=O)c1ccno1", "outcome": "inactive"}
{"smiles": "COc1cnc(-c2ccccn2)nc1Sc1ccccc1Cl", "outcome": "inactive"}
{"smiles": "CCOc1ccc(NC(=O)CCc2nnc3ccc(N4CCC5(CC4)OCCO5)nn23)cc1", "outcome": "inactive"}
{"smiles": "C[C@H](CO)N1C[C@H](C)[C@@H](CN(C)C(=O)NC2CCCCC2)Oc2c(NS(=O)(=O)c3cn(C)cn3)cccc2C1=O", "outcome": "inactive"}
{"smiles": "CC1=CC(=NOC(=O)/C=C/c2ccccc2)C=C(C)C1=O", "outcome": "inactive"}
{"smiles": "CCc1ccccc1N(CC(=O)NCc1ccco1)C(=O)c1snc(C(N)=O)c1N", "outcome": "inactive"}
{"smiles": "Oc1cccc(/C=N/NC(=S)NCCN2CCOCC2)c1O", "outcome": "inactive"}
{"smiles": "Cc1ccc(C(=O)Nc2cccc(C(=O)N/N=C/c3ccccc3F)c2)cc1", "outcome": "inactive"}
{"smiles": "Cc1ccc(S(=O)(=O)N2c3ccccc3-c3c(ssc3=S)C2(C)C)cc1", "outcome": "inactive"}
{"smiles": "Cc1ccc(S(=O)(=O)N2CCN(C(=O)COC(=O)COc3ccc(Cl)cc3)CC2)c(C)c1", "outcome": "inactive"}
{"smiles": "O=C(Nc1nnc(N2CCCCCC2)s1)c1cc(-c2ccc(Br)cc2)on1", "outcome": "inactive"}
{"smiles": "O=C(c1ccc(COc2ccccc2Cl)o1)N1CCCC1", "outcome": "inactive"}
{"smiles": "Oc1c(N=NC(=S)Nc2ccccc2F)c2ccccc2n1Cc1ccc(F)cc1", "outcome": "inactive"}
{"smiles": "COc1ccc(NC(=O)C2CCCN(S(=O)(=O)c3cccc4nonc34)C2)c(OC)c1", "note": "(centres undefined)", "outcome": "inactive"}
{"smiles": "CC1=C(CC(=O)O)c2cc(F)ccc2C1=Cc1ccc(S(C)(=O)=O)cc1", "outcome": "inactive"}
{"smiles": "Cc1cc(NCCCn2ccnc2)n2ncc(-c3ccccc3)c2n1", "outcome": "inactive"}
{"smiles": "CSc1nc(C)nc2c1c(=O)n(C)c(=O)n2C", "outcome": "inactive"}
{"smiles": "Cc1ccc(S(=O)(=O)N2CCCCC2)cc1NC(=O)CNc1ccccc1N1CCCC1=O", "outcome": "inactive"}
{"smiles": "COc1ccc(Nc2oc(COc3ccc(Cl)cc3)nc2C#N)cc1", "outcome": "inactive"}
{"smiles": "COCC(=O)N1CCC(Oc2ccc(C(=O)N3C[C@H]4CC[C@H]3C4)cc2)CC1", "outcome": "inactive"}
{"smiles": "O=C(CCS(=O)(=O)c1ccccc1)Nc1nccs1", "outcome": "inactive"}
{"smiles": "COc1ccc(OC)c(NC(=O)COc2coc(CN3CCc4ccccc43)cc2=O)c1", "outcome": "inactive"}
{"smiles": "O=C(OCc1nc2ccccc2s1)[C@@H]1CCCN1S(=O)(=O)c1ccccc1F", "outcome": "inactive"}
{"smiles": "Cn1cccc1/C=C1\\CC(C(C)(C)C)C/C(=C\\c2cccn2C)C1=O", "note": "(centres undefined)", "outcome": "inactive"}
{"smiles": "COc1ccccc1-n1c(-c2ccccc2)n[nH]c1=S", "outcome": "inactive"}
{"smiles": "CC(=O)c1ccc(-n2nnnc2SCC(=O)N2CCc3ccccc3C2)cc1", "outcome": "inactive"}
{"smiles": "CCN(Cc1ccncc1)C(=O)CCc1ccccc1", "outcome": "inactive"}
{"smiles": "Cn1cccc1-c1cc(C(=O)N2CCc3c([nH]c4ccccc34)C2c2ccccn2)[nH]n1", "note": "(centres undefined)", "outcome": "inactive"}
{"smiles": "Cc1ccc(CCNC(=O)Cc2ccc(NC3=NC4CS(=O)(=O)CC4S3)cc2)cc1", "note": "(centres undefined)", "outcome": "inactive"}
{"smiles": "Cn1c(=O)c2ncn(CC(=O)O)c2n(C)c1=O", "outcome": "inactive"}
{"smiles": "CCOc1cc(C(=O)OC(C)C(=O)Nc2ncc(Cl)cc2Cl)ccc1OCC(=O)N1CCOCC1", "note": "(centres undefined)", "outcome": "inactive"}
{"smiles": "CC(=O)N1c2ccc(S(=O)(=O)N3CCC(C(=O)N4CCN(c5ccc(Cl)cc5)CC4)CC3)cc2CC1C", "note": "(centres undefined)", "outcome": "inactive"}
{"smiles": "O=C1c2cccc3c(O)ccc(c23)C(=O)N1c1ccc(Cl)cc1", "outcome": "inactive"}
{"smiles": "C/C(=N\\NS(=O)(=O)c1ccc([N+](=O)[O-])cc1)c1cccs1", "outcome": "inactive"}
{"smiles": "COc1cccc(C(=O)O/N=C(\\N)c2ccccn2)c1OC", "outcome": "inactive"}
{"smiles": "COc1cccc(-c2nc(NCc3ccccc3)c3ccccc3n2)c1O", "outcome": "inactive"}
{"smiles": "COc1cccc(/C=N/Nc2ncnc(N)c2[N+](=O)[O-])c1OC", "outcome": "inactive"}
{"smiles": "O=C(O)c1ccc(-n2cncn2)c([N+](=O)[O-])c1", "outcome": "inactive"}
{"smiles": "O=c1c([N+](=O)[O-])cn(Cc2ccccc2)c(=O)n1Cc1ccccc1", "outcome": "inactive"}
{"smiles": "COc1cc(C(c2sc3nc(C)nn3c2O)N2CCc3ccccc3C2)cc(OC)c1OC", "note": "(centres undefined)", "outcome": "inactive"}
{"smiles": "COc1cccc(C2Nc3ccc4ccccc4c3C3=C2C(=O)CC(C)(C)C3)c1OCC(=O)O", "note": "(centres undefined)", "outcome": "inactive"}
{"smiles": "Cc1c(C=O)c2ccccn2c1C(=O)c1ccccc1Cl", "outcome": "inactive"}
{"smiles": "Clc1ccc(-c2nnc(NC3=NCCCCC3)o2)cc1", "outcome": "inactive"}
{"smiles": "C[C@@H](OC(=O)c1[nH]cnc1C(=O)N1CCc2ccccc2C1)c1ccccc1", "outcome": "inactive"}
{"smiles": "COc1ccc(CCNC(=O)CSC(=O)c2ccccc2)cc1OC", "outcome": "inactive"}
{"smiles": "O=C(O)c1cn2c3c(ccc(Cl)c3c1=O)OCC2", "outcome": "inactive"}
{"smiles": "CCCCN1C2CCCC1CC(NC(=O)C1CCCCC1)C2", "note": "(centres undefined)", "outcome": "inactive"}
{"smiles": "O=C(NCc1ccco1)C1CC(=O)N(c2cccc(Cl)c2)C1", "note": "(centres undefined)", "outcome": "inactive"}
{"smiles": "O=C(COC(=O)c1ccc(S(=O)(=O)NCc2ccco2)cc1)Nc1ccc(Cl)cn1", "outcome": "inactive"}
{"smiles": "COc1ccc(-n2cc(C(=O)c3ccccc3O)cn2)cc1", "outcome": "inactive"}
{"smiles": "CCc1ccc(/C=C2\\SC(=S)N(CCCC(=O)NC3=NCCS3)C2=O)cc1", "outcome": "inactive"}
{"smiles": "COc1cccc(C(=O)N2CCN(c3nc4cc(C)cc(C)c4cc3C#N)CC2)c1", "outcome": "inactive"}
{"smiles": "CCCSc1ccc([C@@H]2[C@H]3C(=O)N(C)C(=O)[C@H]3[C@]3(C(=O)OC)CCCN23)cc1OC", "outcome": "inactive"}
{"smiles": "CCCn1c(C)cc(C(=O)CN2C(=O)c3ccccc3S2(=O)=O)c1C", "outcome": "inactive"}
{"smiles": "CCSc1nnc(NC(=O)CSc2nnc(-c3c[nH]c4ccccc34)n2CC)s1", "outcome": "inactive"}
{"smiles": "CC(=O)c1ccccc1OCC(=O)Nc1cccc(S(=O)(=O)N2CCCC2)c1", "outcome": "inactive"}
{"smiles": "O=C(CCCN1C(=O)[C@H]2CC=CC[C@H]2C1=O)NCc1nc(-c2ccc(Cl)cc2)no1", "outcome": "inactive"}
{"smiles": "Cc1cccc(-n2c(O)c(C=Nc3c(C)n(C)n(-c4ccccc4)c3=O)c3ccccc3c2=O)n1", "outcome": "inactive"}
{"smiles": "COC(=O)C1=C(C)N(c2cc(C)cc(C)c2)/C(=C/c2ccc(O)cc2)C1=O", "outcome": "inactive"}
{"smiles": "COc1cc(N)c(Cl)cc1C(=O)NC1CCN(Cc2ccccc2)CC1", "outcome": "inactive"}
{"smiles": "Cc1cccc(Nc2nc(Cl)ncc2F)c1C", "outcome": "inactive"}
{"smiles": "Cc1ccccc1C(=O)N1CCN(c2ccc(NC(=O)c3cccs3)cc2)CC1", "outcome": "inactive"}
{"smiles": "COc1cc(OC)cc(C(=O)N[C@H](C(=O)OCC(=O)c2ccc(C)c([N+](=O)[O-])c2)C(C)C)c1", "outcome": "inactive"}
{"smiles": "CCOC(=O)Oc1c(OC)cc(C(=O)O[C@@H]2C[C@@H]3CN4CCc5c([nH]c6cc(OC)ccc56)[C@H]4C[C@@H]3[C@H](C(=O)OC)[C@H]2OC)cc1OC", "outcome": "inactive"}
{"smiles": "CCOC(=O)c1cc(-c2ccccc2)n(CC(=O)Nc2cccc(OC)c2)c1C", "outcome": "inactive"}
{"smiles": "CCOC(=O)c1nc(NCc2ccccc2F)c2ccccc2n1", "outcome": "inactive"}
{"smiles": "COCCn1c(C)cc(C(=O)COc2ccc(C)nc2[N+](=O)[O-])c1C", "outcome": "inactive"}
{"smiles": "COC(=O)c1[nH]c2ccc(C)cc2c1NC(=O)NC1CCCCC1", "outcome": "inactive"}
{"smiles": "CN(CC(=O)Nc1cccnc1)S(=O)(=O)c1ccc(Br)cc1", "outcome": "inactive"}
{"smiles": "COc1cc(C2CC(=O)N3CN(Cc4ccccc4)CSC3=C2C#N)ccc1OCc1ccccc1", "note": "(centres undefined)", "outcome": "inactive"}
{"smiles": "COc1ccccc1OCc1ccc(C(=O)c2ccccc2)cc1", "outcome": "inactive"}
{"smiles": "O=C(O)C1CC(=O)N(c2ccc(Br)cc2)C1", "note": "(centres undefined)", "outcome": "inactive"}
{"smiles": "CNS(=O)(=O)c1cccc(C(=O)OCC(=O)c2ccc3c(c2)OCCO3)c1", "outcome": "inactive"}
{"smiles": "COc1ccc(OC)c2[nH]c(=O)c(CCNC(=O)c3ccc(S(=O)(=O)N(C)C)cc3)cc12", "outcome": "inactive"}
